Source: PubChem BioAssay AID1578 (Sanford-Burnham Center for Chemical Genomics, 2009)
Several values for one entry are separate records, joined by “and”; a condition that tells them apart may be missing. Equal values may be shown once. The whole screen tested about 290,000 compounds, of which about 3,000 (1%) were called active. This is one part of a sample in which actives are shown more often than they occur. A number with no mark means an inactive call. Cut-off read from the data, not from the text of the source: active = inhibition mostly above about 36% (no sharp cut-off); inactive = mostly below about 34%.

Assay: NOD1 signaling inhibitors, primary screen, cell-based, luminescence, uHTS (AID 1578);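 note: HEK-293T reporter cells stimulated with the NOD1 agonist gamma-tri-DAP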
Details: NOD1-driven NF-kB luciferase reporter cells, at 4 µM, stronger effect = higher value
Molecule `O=C(O)c1ccc(-n2cc(-c3cc4ccccc4oc3=O)[nH]c2=S)cc1` has an inhibition of -7.2%.
`Cc1ccc(NC(=O)C2C3C=CC4(O3)C2C(=O)N(CCCN2CCOCC2)C4C(=O)NC2CCCCC2)cc1Cl` (centres undefined) gave an inhibition of -35.1%.
With `O=C(Nc1ccc(Cl)cc1)Nc1cccc(C(=O)O)c1` the inhibition was 67.9% (active).
With `Cn1c2ccccc2c(=O)c2cc(C#CC3(O)CCCCC3)ccc21` the inhibition was 35%.
With `Cc1nc(-c2cccc(NC(=O)c3ccco3)c2)cs1` the inhibition was -30.5%.
`O=C(c1ccc(S(=O)(=O)Nc2ccccc2)cc1)N1CCCCCCC1` gave an inhibition of -14.1%.
Molecule `CC(C)c1ccccc1NC(=O)COC(=O)c1cccnc1` has an inhibition of -18.3%.
Molecule `NS(=O)(=O)c1ccc(CNC(=S)NCc2ccc(F)cc2)cc1` has an inhibition of 14.6%.
Molecule `Brc1cc(Br)c2nc3c(cc2c1)CCC3` has an inhibition of -13.3%.
Molecule `Cc1ccc(/C=C/C(=O)c2c(C)nc3ccccn23)cc1` has an inhibition of -11.3%.
Work on `CC1c2[nH]c3ccccc3c2C[C@H]2C(=O)N(CCO)CC(=O)N12` (some centres undefined) yielded an inhibition of -2.7%.
For `CCOc1ncccc1C(=O)Nc1nnc(C)s1`, the inhibition was -28.7%.
With `CC1COc2ccccc2N1C(=O)c1ccccc1Cl` (centres undefined) the inhibition was 4.6%.
In the case of `COc1ccc(Cn2cc3c(-c4ccc(F)cc4)nnc-3c3cc(OC)c(OC)cc32)cc1`, the inhibition is reported as 10.1%.
For `C=CCN=C1NN=C(c2ccc3c(c2)OCCO3)CS1`, the inhibition was 67.8% (active).
`CCN(C(=O)COC(=O)/C=C/c1cccc([N+](=O)[O-])c1)c1ccccc1` gave an inhibition of -31.8%.
In the case of `COc1ccc(-c2noc(N3CCC(C(=O)NCCCN4CC(C)CC(C)C4)CC3)n2)cc1` (centres undefined), the inhibition is reported as -3.9%.
In the case of `O=S1(=O)CCOCCCN1Cc1cccc(C(F)(F)F)c1`, the inhibition is reported as 56.8% (active).
For `O=Nc1c(O)n(Cc2cccc(C(F)(F)F)c2)c2ccccc12`, the inhibition was 82.8% (active).
In the case of `COC(=O)C1CCN(C(=O)C2CCC(=O)N(CCc3cccc(F)c3)C2)CC1` (centres undefined), the inhibition is reported as -26.6%.
Molecule `COCC1CCN(C(=O)c2cc(COc3ccccc3SC)on2)C1` (centres undefined) has an inhibition of -17.6%.
`CCN1CCN(CC(O)COCCOc2ccc(Br)cc2)CC1` (centres undefined) showed an inhibition of -19.1%.
`COc1cscc1C(N)=O` gave an inhibition of 6.7%.
For `Cc1cc(C2=NNC(=NC3CCCCC3)SC2)c(C)n1-c1c(C)n(C)n(-c2ccccc2)c1=O`, the inhibition was 2.7%.
In the case of `O=C(NCc1ccccc1)c1ccc(Cn2cc(C(F)(F)F)ccc2=O)cc1`, the inhibition is reported as -8.1%.
`COc1cc(OC)cc(-c2nnc(SCC(=O)N(Cc3ccccc3)C(C)(C)C)o2)c1` gave an inhibition of 14.6%.
With `O=C(Oc1c(Cl)cc(Cl)c2cccnc12)c1cccc([N+](=O)[O-])c1` the inhibition was 105% (active).
Molecule `CCc1ccccc1NCC(=O)Nc1ccc(Cl)c(C(F)(F)F)c1` has an inhibition of -18.7%.
In the case of `COc1ccc2[nH]c3c4c(ccc3c2c1)C(=O)C=CC4=O`, the inhibition is reported as 51% (active).
Work on `CS(=O)(=O)Nc1ccc(C(=O)NCCC2=CCCCC2)cc1` yielded an inhibition of -9.5%.
Molecule `O=C(CSc1nnnn1-c1ccccc1)Nc1ccccc1` has an inhibition of -15.6%.
For `N#CC1=C(N)Oc2ccc3ccc(O)cc3c2C1c1cccnc1` (centres undefined), the inhibition was -18.7%.
Work on `CCCc1nc2ccc(N)cc2c(=O)n1Cc1ccccc1Cl` yielded an inhibition of -43.9%.
`CCCn1cccc(C(=O)Nc2ccc(OC)cc2)c1=O` showed an inhibition of -3.2%.
Molecule `C/C(=N\NC(=O)c1ccc(COc2ccccc2)cc1)c1ccncc1` has an inhibition of -26.5%.
Work on `COC(=O)c1sccc1NC(=O)CSc1ccccc1NS(=O)(=O)c1ccccc1Cl` yielded an inhibition of 5.3%.
In the case of `CCOC(=O)/C=C/C(=O)Nc1ccc(Oc2ccccc2)cc1`, the inhibition is reported as 6.8%.
`CC(C)OC(=O)c1ccc(COC(=O)c2cccc(-c3nnc(-c4ccccc4)o3)c2)cc1` showed an inhibition of -13%.
In the case of `C=CCNC(=O)C1CCN(c2c([N+](=O)[O-])cc(C(F)(F)F)cc2[N+](=O)[O-])CC1`, the inhibition is reported as 2.2%.
`COC(=O)CCC(=O)N(C)CC1CCCN(CCc2cccc(C(F)(F)F)c2)C1` (centres undefined) showed an inhibition of 6.2%.
Molecule `CC(C)NC(=O)C(=O)NCCN1CCN(C(=O)c2ccc(C(C)(C)C)cc2)CC1` has an inhibition of -31.9%.
In the case of `CCc1cccc2c(C(=O)COC(=O)c3c(C)noc3C)c[nH]c12`, the inhibition is reported as 92.9% (active).
For `Cn1c(N)c(C(=O)COC(=O)c2ccc(Cl)c(S(=O)(=O)N3CCCCC3)c2)c(=O)n(C)c1=O`, the inhibition was 64.3% (active).
`N=c1c2c(n(Cc3ccc(F)cc3)c3c1CCC3)CCCC2` gave an inhibition of 22.1%.
In the case of `Cn1c(=O)c2c(nc(SCc3ccccc3F)n2C)n(C)c1=O`, the inhibition is reported as 24%.
With `COc1ccccc1N(C(C)=O)c1nc(C)cc(C)c1C#N` the inhibition was -33.1%.
Work on `O=S(=O)(/N=C(/Nc1ccccn1)c1ccccc1)c1ccccc1` yielded an inhibition of 5.7%.
Molecule `Cn1ncc(N=Cc2ccccc2)c1C(N)=O` has an inhibition of -13.3%.
For `Cn1c(=O)c2c(nc(Oc3ccccc3)n2C)n(C)c1=O`, the inhibition was 9.4% and -13.9%.
In the case of `CN(CCc1ccccn1)C1CCCN(S(=O)(=O)c2ccccc2)C1` (centres undefined), the inhibition is reported as -25.2%.
Molecule `O=C(c1ccc2c(Cl)c3c(nc2c1)CCCC3)N1CCC(N2CCCCC2)CC1` has an inhibition of -13.1%.
Molecule `Cc1nc(SCc2ccc(O)c([N+](=O)[O-])c2)c([N+](=O)[O-])[nH]1` has an inhibition of -13.5%.
With `CC(C)C(=O)OC/C(O)=C(\C#N)c1nc2ccccc2[nH]1` the inhibition was 0.8%.
With `CCOC(=O)c1ccc(NC(=O)C2(c3ccccc3)CCCC2)cc1` the inhibition was 14%.
In the case of `CC1C(=O)N(Cc2ccc(F)cc2)c2ccccc2N1C(=O)c1c(F)cccc1F` (centres undefined), the inhibition is reported as 43.5% (active).
Molecule `O=c1oc2ccccc2cc1-c1ccc(O)cc1` has an inhibition of 54.1%.
In the case of `CC(C)N1CCN(Cc2nc(-c3ccccc3)cs2)CC1CCO` (centres undefined), the inhibition is reported as -44.6%.
For `COc1ccc(Oc2ccc(N/C=C3\CCCC3=O)cc2)cc1`, the inhibition was -29.4%.
Molecule `N=c1ccn(Cc2cccc(Cl)c2)cc1` has an inhibition of 8.9%.
With `COC(=O)c1cc(=O)n(Cc2ccc3c(c2)OCO3)c(=Nc2ccc(F)cc2)s1` the inhibition was 48.7%.
With `Cc1cc(C(=O)O/N=C(\N)c2ccc(C(C)(C)C)cc2)no1` the inhibition was -2.5%.
With `CCCNC(=O)c1n[nH]c(=O)c2ccccc12` the inhibition was -12.4%.
`CCOC(=O)c1c(C)[nH]c(C)c1-c1ccccc1OC` showed an inhibition of 13.9%.
`CCOC(=O)c1cnc(Nc2nc3ccccc3o2)nc1CN1CCN(C)CC1` gave an inhibition of -1.5%.
In the case of `O=C(c1cc(-c2ccc(Cl)cc2)n[nH]1)N1CCN(C(=O)c2ccco2)CC1`, the inhibition is reported as 13.4%.
In the case of `Cc1ccc(CN2CCN(CCCn3cccn3)CC2CCO)cc1` (centres undefined), the inhibition is reported as -31%.
`O=[N+]([O-])c1cccc(/C=C/c2nc[nH]c2[N+](=O)[O-])c1` gave an inhibition of -10.5%.
`CNC(=O)/C=C1\NC(C)(C)Cc2c1ccc1ccccc21` gave an inhibition of 14.5%.
`CCCNC(=O)c1onc(CSc2nc3ccccc3[nH]2)c1C(=O)NCCC` gave an inhibition of 11.1%.
With `CCN1CCCC1CNC(=O)c1ccc(CS(=O)(=O)c2ccccc2C)o1` (centres undefined) the inhibition was 4.8%.
For `Cc1ccc(C(=O)CSc2cc(C)nc(SCC(=O)c3ccccc3)n2)cc1`, the inhibition was 61.4%.
Molecule `CCc1cc2c(=O)[nH]c(Cc3ccccc3)nc2s1` has an inhibition of 0.4%.
For `Cc1ccc(-c2csc(Nc3ccc(C(=O)O)cc3)[n+]2Cc2ccccc2)cc1`, the inhibition was 17.8%.
With `Cc1nnnn1/C(=C\c1ccccc1)C(=O)OCC(=O)NC(C)(C)C` the inhibition was 91.3% (active).
`Cc1cc(NC(=O)CSc2nnc(CNC(=O)c3ccc(F)cc3)o2)no1` showed an inhibition of -38.1%.
In the case of `CC(Sc1nc(N)c2c3c(sc2n1)CSC(C)(C)C3)C(=O)Nc1ccccc1` (centres undefined), the inhibition is reported as 66.5% (active).
In the case of `O=C(CN(Cc1ccc(Br)cc1)S(=O)(=O)c1ccccc1)NCc1cccnc1`, the inhibition is reported as 14.5%.
With `CCCN(CCC)c1ccc(/C=C/c2ccc3cc(OCC)ccc3n2)cc1` the inhibition was -1.6%.
`CCOC(=O)c1c(NC(=O)c2cccs2)sc2c1CCN(C(=O)OCC)C2` gave an inhibition of 14%.
With `Cc1nc2sc(C(N)=O)c(N)c2c(C)c1CC(=O)c1ccccc1` the inhibition was 84.2% (active).
For `O/N=C\c1ccc(-c2ccccc2)o1`, the inhibition was 3.8%.
For `N#C/C(=C(/O)c1ccco1)c1nc2ccccc2s1`, the inhibition was -3.1% and -9.8%.
`CCCCCCc1cc2cc(C(=O)Nc3cccc(OC)c3)c(=O)oc2cc1O` showed an inhibition of 59.9%.
Molecule `CCCn1c(/C=C/c2ccccc2)nc2ccccc21` has an inhibition of -41.4%.
With `Cc1cc(C)nc(/N=C2/NC(=O)CS2)n1` the inhibition was 11.8%.
For `Cc1nnc(NC(=O)c2c(-c3ccccc3)noc2C)s1`, the inhibition was -0.4%.
In the case of `CC(C)N1CC(C(=O)Nc2ccc(Cl)c([N+](=O)[O-])c2)CC1=O` (centres undefined), the inhibition is reported as -8.3%.
In the case of `COc1ccc(-c2oc(NC(=O)CCl)c(C#N)c2-c2ccc(OC)cc2)cc1`, the inhibition is reported as 71.1% (active).
For `Cc1ccc(OCCNC(=O)c2ccc3c(c2)OCO3)cc1`, the inhibition was -63.7%.
In the case of `N=C1C(c2nc3ccccc3s2)=C(O)CN1NC(=O)c1ccccc1[N+](=O)[O-]`, the inhibition is reported as -23%.
In the case of `O=C(Nc1ccccc1C(=O)NCc1ccccc1)c1ccco1`, the inhibition is reported as -14.6%.
In the case of `COc1ccc(NC(=S)N2CCN(c3ccccn3)CC2)cc1`, the inhibition is reported as -4.7%.
`CSCCC(NC(=O)C1CCC(C)CC1)C(=O)N1CCN(c2ccccn2)CC1` (centres undefined) showed an inhibition of 4.8%.
`C/C(=N/NC(=O)c1ccc(C)s1)c1cccnc1` showed an inhibition of -53.1%.
